{"source": "PubChem BioAssay (Tox21)", "note": "Inconclusive results are not listed. Entries that show only a call come without a potency. The source made the active and inactive calls. The call rests on the fitted dose curve; in most records, active means well fitted activation curve with a large enough effect in the signal ratio in the repeat runs (not every such curve was filed as active); inconclusive means weak or mixed curves; inactive means flat fitted curve, though single readings scatter; the % refers to the signal ratio."}
{"experiment": "qHTS assay to identify small molecule agonists of H2AX (AID 1224845)", "settings": "CHO-K1 phospho-H2AX Ser139 HTRF, 3 h; series mostly up to 154 µM", "from_the_text": "National Center for Advancing Translational Sciences [NCATS]\nNIH Chemical Genomics Center [NCGC]\nU.S. Environmental Protection Agency [EPA]\nNational Institutes of Environmental Health Sciences [NIEHS]\nNational Toxicology Program [NTP]\nU.S. Food and Drug Administration [FDA]\nHTRF phospho-H2AX (Ser139) assay (Cisbio Bioassays, US) enables the quantitative detection of the histone variant H2AX when phosphorylated on serine 139. When double-stranded DNA breaks, either by ionizing radiation or endogenous physiological processes, H2AX becomes phosphorylated at Ser139. This phospho-Ser139 serves as a sensitive biomarker for the detection of such breaks, localizing the site of DNA repair. So, HTRF phospho-H2AX Ser139 is a pertinent assay to study genome stability, the cell cycle, DNA repair, and it serves as a biomarker for cancer, and to understand aging. Wild type CHO-K1 cells were used to identify the inducers of Phospho-H2AX Ser 139 from the Tox21 10K compound collections.\nTox21 Assay Protocol Summary:\nThe CHO-K1 cells suspended in culture medium containing 10% FBS were dispensed at 1000 cells/ 3 ul/well in 1536-well white wall/solid bottom plates (Greiner Bio-One North America, NC) using a Multidrop Combi (Thermo Fisher Scientific Inc., Waltham, MA). After the assay plates were incubated at 37C overnight, 23 nl of compounds at 15 concentrations (from 5-48 columns) or positive control (from 1 to 4 columns) were transferred to the assay plates using a Pintool station (Wako, San Diego, CA) into each well resulting in a final DMSO concentration of 0.76%. After 3hr incubation at 37C, 1 uL/well Supplemented Lysis buffer (diluted 100 fold blocking reagent in lysis buffer) (HTRF Phospho-H2A.X (S139) Assay kit from Cisbio US Inc., Bedford, MA) was added using a Flying Reagent Dispenser (FRD) (Aurora Discovery, CA). After 10sec spin at 1000 rpm in a plate centrifuge, the assay plates were incubated at room temperature for 30 min. Then followed by the addition of 1 uL/well detection buffer (containing a mixture of two antibodies, one labeled with cryptate, Anti pH2AX (S139)-K and another labeled with d2, Anti H2AX-d2) using FRD. After incubation at room temperature for 24 hr, the time resolved fluorescence at excitation 320 nm and emissions at 665 nm and 620 nm was measured using an Envision plate reader (PerkinElmer, Waltham, MA)."}
{"smiles": "OC(Cn1cncn1)(c1ccc(F)cc1)c1ccccc1F", "note": "(stereo not given)", "Potency": "inactive"}
{"smiles": "Clc1ccccc1N1CCNCC1", "Potency": "inactive"}
{"smiles": "Nc1ccccc1Cl", "Potency": "inactive"}
{"smiles": "NC(=O)O", "Potency": "inactive"}
{"smiles": "CCC#N", "Potency": "inactive"}
{"smiles": "Nc1cnn(-c2ccccc2)c(=O)c1Cl", "Potency": "inactive"}
{"smiles": "CCCCC(=O)Cl", "Potency": "inactive"}
{"smiles": "C(CCOCC1CO1)COCC1CO1", "note": "(stereo not given)", "Potency": "inactive"}
{"smiles": "Clc1cccc(N2CCNCC2)c1", "Potency": "inactive"}
{"smiles": "COC(=O)C(c1ccccc1)C1CCCCN1", "note": "(stereo not given)", "Potency": "inactive"}
{"smiles": "CN/C(=N\\[N+](=O)[O-])NCC1CCOC1", "note": "(stereo not given)", "Potency": "inactive"}
{"smiles": "CC(CC(C#N)(c1ccccc1)c1ccccc1)N(C)C", "note": "(stereo not given)", "Potency": "inactive"}
{"smiles": "CNNC", "Potency": "inactive"}
{"smiles": "Cc1ncc2n1-c1ccc(Cl)cc1C(c1ccccc1F)=NC2", "Potency": "inactive"}
{"smiles": "CCC1(c2ccccc2)C(=O)N=C(O)NC1=O", "note": "(stereo not given)", "Potency": "inactive"}
{"smiles": "COc1ncc(F)c2nc(S(=O)(=O)Nc3c(F)cccc3F)nn12", "Potency": "inactive"}
{"smiles": "CC(C)NCC(O)c1ccc(N)c(C#N)c1", "note": "(stereo not given)", "Potency": "inactive"}
{"smiles": "C[C@]12CC[C@H]3[C@@H](CCC4=CC(=O)CC[C@@]43C)[C@@H]1CC[C@@H]2C(=O)O", "Potency": "inactive"}
{"smiles": "COC(=O)c1c(C(F)F)nc(C(F)(F)F)c(C2=NCCS2)c1CC(C)C", "Potency": "inactive"}
{"smiles": "CC(COc1ccc(Oc2ccccc2)cc1)Oc1ccccn1", "note": "(stereo not given)", "Potency": "inactive"}
{"smiles": "CC(C)CC(N(C)C)C1(c2ccc(Cl)cc2)CCC1", "note": "(stereo not given)", "Potency": "inactive"}
{"smiles": "C[N+](C)=CCl", "Potency": "inactive"}
{"smiles": "CN(N=O)C(N)=O", "Potency": "inactive"}
{"smiles": "CC1CCCCC1NC(=O)Nc1ccccc1", "note": "(stereo not given)", "Potency": "inactive"}
{"smiles": "CNC(=O)Oc1cccc(C(C)C)c1", "Potency": "inactive"}
{"smiles": "O=C(CCN1CC1)OCC(CO)(COC(=O)CCN1CC1)COC(=O)CCN1CC1", "Potency": "inactive"}
{"smiles": "CCC(=O)C(CCN(C)C)(c1ccccc1)c1ccccc1", "Potency": "inactive"}
{"smiles": "CCCCCCBr", "Potency": "inactive"}
{"smiles": "CCCCOC(=O)[C@@H](C)Oc1ccc(Oc2ccc(C#N)cc2F)cc1", "Potency": "inactive"}
{"smiles": "CCOP(=S)(OCC)Oc1cc(-c2ccccc2)on1", "Potency": "inactive"}
{"smiles": "OCCBr", "Potency": "inactive"}
{"smiles": "CC(C)(C)NCC(O)c1cc(Cl)c(N)c(Cl)c1", "note": "(stereo not given)", "Potency": "inactive"}
{"smiles": "c1coc(-c2nc3ccccc3[nH]2)c1", "Potency": "inactive"}
{"smiles": "O=C(Nc1ccccc1)N(Cc1ccc(Cl)cc1)C1CCCC1", "Potency": "inactive"}
{"smiles": "ClC(Cl)Br", "Potency": "inactive"}
{"smiles": "CCCSC(=O)N(CCC)CCC", "Potency": "inactive"}
{"smiles": "N#CCCC#N", "Potency": "inactive"}
{"smiles": "CC(=O)C(Cl)Cl", "Potency": "inactive"}
{"smiles": "CCOP(=O)(N=C1SCCS1)OCC", "Potency": "inactive"}
{"smiles": "O=C(Nc1ccccc1)c1ccccc1I", "Potency": "inactive"}
